61 compounds from PubChem BioAssay AID1224921 (Broad Institute, 2016) can be followed below.

Structures are written as SMILES. About 350 (25%) of roughly 1,400 compounds were called active. Roughly 2% stayed inconclusive and do not appear here. Only a sample is shown. Potency and affinity values are given separately. A number with no mark means an inactive call. How the calls were made is not given here.

The nature of the experiment: C. difficile growth inhibition, confirmation, 4-point retest (AID 1224921).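 Further: plate controls were DMSO wells for no effect and levofloxacin 16 µg/mL wells for full effect.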 Conditions: Clostridioides difficile clinical isolate growth, OD600, 24 h, active compounds read low; at 30 µM unless noted.
For the compound `N#C[C@H]1[C@@H](c2ccc(C#Cc3ccccc3F)cc2)[C@@H](CO)N1C(=O)C1CCC1`, the max activity was -4.04%.
With `COc1ccccc1C#Cc1ccc([C@@H]2[C@@H](CO)N(C(=O)C3CCCCC3)[C@H]2C#N)cc1`, the max activity is 12.6% [at 1.95 µM].
As for `COc1cccc(C#Cc2ccc([C@H]3[C@@H](CO)N(C(=O)C4CCC4)[C@H]3C#N)cc2)c1`, the figure is 29% [at 8 µM]; as for `COc1ccccc1C#Cc1ccc([C@H]2[C@@H](C#N)N(C(=O)C3CCC3)[C@H]2CO)cc1`, 29.5% [at 8 µM].
The result for `COc1cccc(C#Cc2ccc([C@@H]3[C@@H](C#N)N(C(=O)C4CCCCC4)[C@H]3CO)cc2)c1` reads 32.5%.
For `N#C[C@@H]1[C@@H](c2ccc(C#Cc3cccc(F)c3)cc2)[C@H](CO)N1C(=O)C1CCC1`, the max activity is 24.5% [at 0.5 µM].
As for `COc1ccccc1C#Cc1ccc([C@H]2[C@@H](CO)N(C(=O)C3CC3)[C@H]2C#N)cc1`, the figure is 12.6%; as for `COc1ccccc1C#Cc1ccc([C@@H]2[C@@H](C#N)N(C(=O)C3CCCCC3)[C@H]2CO)cc1`, 30.9%.
As for `C[C@H](C(=O)N(C)C[C@@H]1OCc2ccccc2-c2ccccc2C(=O)N([C@H](C)CO)C[C@H]1C)c1ccccc1`, the figure is -11.2% [at 1.95 µM]; as for `CCCC(=O)Nc1ccc2c(c1)C(=O)N(C)C[C@@H](OC)[C@H](C)CN(Cc1ccccc1)[C@@H](C)CO2`, 26.7%.
As for `O=C(C[C@H]1CC[C@H](NC(=O)C2CCOCC2)[C@@H](CO)O1)Nc1nccs1`, the figure is -4.31% [at 1.95 µM].
Turning to `C[C@H]1CN([C@@H](C)CO)S(=O)(=O)c2ccc(C#Cc3ccc(F)cc3)cc2O[C@@H]1CN(C)S(C)(=O)=O`, the max activity is -17.5% [at 1.95 µM].
The result for `CCCC#Cc1ccc2c(c1)O[C@H](CN(C)Cc1ccncc1)[C@H](C)CN([C@@H](C)CO)S2(=O)=O` reads -13.4% [at 8 µM]; that for `CCCC(=O)Nc1ccc2c(c1)OC[C@@H](C)N(C(=O)c1ccccc1F)C[C@@H](C)[C@H](OC)CN(C)C2=O`, -11% [at 1.95 µM]; that for `CO[C@@H]1CN(C)C(=O)c2cc(NC(=O)c3cccc(F)c3)ccc2OC[C@@H](C)N(C(C)=O)C[C@@H]1C`, 7.72%.
Consider `C[C@@H]1CN([C@H](C)CO)C(=O)c2ccccc2-c2ccccc2CO[C@H]1CN(C)S(=O)(=O)c1ccc(Cl)cc1`, for which the max activity is 34.1%.
For `CCCN1C[C@H](C)[C@H](OC)CN(C)C(=O)c2cc(NC(=O)Nc3cccc(OC)c3)ccc2OC[C@@H]1C`, the max activity was 17.5% [at 35 µM].
The result for `C[C@H](CO)N1C[C@H](C)[C@H](CN(C)Cc2ccccc2)Oc2c(NS(C)(=O)=O)cccc2C1=O` reads 24.8%.
As to `C[C@@H]1CN([C@@H](C)CO)C(=O)c2cccc(NS(C)(=O)=O)c2O[C@H]1CN(C)Cc1ccccc1`, the max activity is 16.6%.
In the case of `C[C@H]1CN([C@@H](C)CO)C(=O)c2cccc(NS(=O)(=O)c3ccccc3)c2O[C@H]1CN(C)Cc1ccc(Cl)c(Cl)c1`, the max activity was 33.4%.
Turning to `C[C@@H]1CN([C@@H](C)CO)C(=O)c2cccc(NS(C)(=O)=O)c2O[C@@H]1CN(C)Cc1ccccc1`, the max activity was -11.2% [at 8 µM].
Take `C[C@@H]1CN([C@@H](C)CO)C(=O)c2cc(NC(=O)Nc3ccc(C(F)(F)F)cc3)ccc2O[C@@H]1CN(C)Cc1ccc(Oc2ccccc2)cc1`: the max activity was 30.2%.
As for `O=C(C[C@H]1C=C[C@H](NC(=O)c2ccncc2)[C@@H](CO)O1)Nc1ccc(-c2ccccc2)cc1`, the figure is -5.7% [at 0.5 µM]; as for `COc1ccc(COC[C@@]23Oc4ccccc4[C@@H](NC(=S)N2C)[C@H]3CO[Si](C)(C)C(C)(C)C)cc1`, 23.7%.
As for `O=C(C[C@H]1C[C@H]2c3cc(NC(=O)Nc4ccccc4)ccc3O[C@H]2[C@@H](CO)O1)NC1CCCC1`, the figure is -20.3% [at 1.95 µM]; as for `C[C@H]1CN([C@@H](C)CO)S(=O)(=O)c2ccc(C3=CCCCC3)cc2O[C@@H]1CN(C)Cc1cccnc1`, 31.2%; as for `COc1cccc(NC(=O)N(C)C[C@H]2Oc3cc(C#CC4(O)CCCC4)ccc3S(=O)(=O)N([C@@H](C)CO)C[C@H]2C)c1`, -5.35% [at 0.5 µM].
Turning to `CO[C@H]1CN(C)C(=O)c2ccc(NC(=O)c3ccccc3F)cc2OC[C@@H](C)N(CC2CC2)C[C@@H]1C`, the max activity is -8.61% [at 0.5 µM].
Regarding `COc1ccc(CN(C)C[C@@H]2OCCCC[C@@H](C)Oc3ccc(NC(=O)Nc4cccc5ccccc45)cc3C(=O)N([C@@H](C)CO)C[C@H]2C)cc1`, the max activity is 29.5% [at 8 µM].
As for `COc1ccc(CN(C)C[C@@H]2OCCCC[C@H](C)Oc3ccc(NC(=O)Nc4cccc5ccccc45)cc3C(=O)N([C@@H](C)CO)C[C@H]2C)cc1`, the max activity was 25.5%.
As to `COc1ccc(CN(C)C[C@@H]2OCCCC[C@@H](C)Oc3ccc(NC(=O)Nc4cccc5ccccc45)cc3C(=O)N([C@H](C)CO)C[C@H]2C)cc1`, the max activity was 17.7% [at 1.95 µM].
Regarding `C[C@@H]1CN([C@@H](C)CO)C(=O)c2cc(NC(=O)Nc3cccc4ccccc34)ccc2O[C@@H](C)CCCCO[C@H]1CN(C)Cc1ccccc1`, the max activity is 42%.
As to `CC(C)(C)[S@@](=O)N1Cc2cc(C(=O)NCc3ccc4c(c3)OCO4)nc(-c3cccc(-c4cccnc4)c3)c2[C@H]1CCO`, the max activity was 31.3% [at 35 µM].
As for `O=C(C[C@@H]1C=C[C@H](NC(=O)c2cccnc2)[C@H](CO)O1)NCc1ccc(Cl)c(Cl)c1`, the figure is -13.7% [at 1.95 µM]; as for `Cc1ccc(-c2ccc3c(c2)O[C@@H](CN(C)Cc2cccnc2)[C@H](C)CN([C@@H](C)CO)S3(=O)=O)cc1`, 41.8%; as for `C[C@H](NC(=O)C[C@@H]1CC[C@@H]2[C@H](COC[C@@H](O)CN2C(=O)Nc2cc(Cl)cc(Cl)c2)O1)c1ccccc1`, 14% [at 1.95 µM].
As for `C[C@H](NC(=O)C[C@@H]1CC[C@@H]2[C@H](COC[C@H](O)CN2C(=O)Nc2cc(Cl)cc(Cl)c2)O1)c1ccccc1`, the figure is 24.8% [at 8 µM].
As for `C[C@@H]1CN([C@@H](C)CO)S(=O)(=O)c2ccc(C#CCN(C)C)cc2O[C@H]1CN(C)C(=O)c1ccccc1F`, the figure is 7.9%.
Turning to `N#C[C@@H]1[C@@H](c2ccc(/C=C/c3ccccc3)cc2)[C@@H](CO)N1C(=O)C1CCC1`, the max activity was 38.2% [at 35 µM].
As for `COc1ccc(C(=O)Nc2ccc3c(c2)OC[C@H](C)N(C(C)=O)C[C@@H](C)[C@H](OC)CN(C)C3=O)cc1`, the figure is -10.5%; as for `C[C@H](CO)N1C[C@H](C)[C@@H](CN(C)S(C)(=O)=O)OCCCC[C@H](C)Oc2ccc(NC(=O)Nc3cccc4ccccc34)cc2C1=O`, 7.82%.
Regarding `COc1ccc(-c2ccc([C@H]3[C@@H](C#N)N(C(=O)C4CCCC4)[C@@H]3CO)cc2)cc1`, the max activity was 25.1% [at 35 µM].
The result for `CCCC(=O)Nc1ccc2c(c1)C(=O)N(C)C[C@@H](OC)[C@H](C)CN(CC1CCOCC1)[C@@H](C)CO2` reads -8.25%; that for `C[C@@H]1CN([C@H](C)CO)S(=O)(=O)c2ccc(C#CC3CC3)cc2O[C@H]1CN(C)Cc1ccncc1`, 29.7% [at 8 µM].
`O=C(C[C@@H]1CC[C@H](NC(=O)CCN2CCCCC2)[C@@H](CO)O1)Nc1nccs1`: the max activity is -9.66% [at 1.95 µM].
Take `C[C@@H]1CCCCO[C@H](CN(C)Cc2ccc(C(F)(F)F)cc2)[C@H](C)CN([C@@H](C)CO)C(=O)c2cc(NS(C)(=O)=O)ccc2O1`: the max activity was 30.2%.
Turning to `O=C(C[C@H]1C=C[C@H](NC(=O)c2ccccn2)[C@@H](CO)O1)NCc1cc(F)cc(F)c1`, the max activity was -9.02% [at 8 µM].
As for `O=C(C[C@H]1C[C@H]2c3cc(NC(=O)Nc4ccc(C(F)(F)F)cc4)ccc3O[C@H]2[C@@H](CO)O1)NCc1ccc2c(c1)OCO2`, the figure is -6.78% [at 1.95 µM]; as for `CO[C@@H]1CN(C)C(=O)c2cc(NS(=O)(=O)c3cn(C)cn3)ccc2OC[C@@H](C)N(Cc2cccc(C(F)(F)F)c2)C[C@H]1C`, 28.5%.
In the case of `Cc1noc(C)c1NC(=O)N[C@@H]1CC[C@H](CC(=O)Nc2ccc(-c3ccccc3)cc2)O[C@H]1CO`, the max activity was 26.4%.
The result for `O=C(Nc1ccc(F)cc1)Nc1ccc2c(c1)[C@H]1C[C@@H](CC(=O)N3CCCCC3)O[C@H](CO)[C@H]1O2` reads -19.5% [at 2.1 µM]; that for `CCCN1C[C@@H](C)[C@@H](OC)CN(C)C(=O)c2cc(NC(=O)c3cccc(OC)c3)ccc2OC[C@H]1C`, -8.56% [at 0.5 µM]; that for `CC(C)CC#Cc1ccc2c(c1)O[C@H](CN(C)CC1CC1)[C@H](C)CN([C@H](C)CO)S2(=O)=O`, 6.75%.
Regarding `COCC(=O)Nc1ccc2c(c1)OC[C@H](C)N(Cc1cncnc1)C[C@@H](C)[C@H](OC)CN(C)C2=O`, the max activity was -11.5%.
Consider `COc1ccc(CNC(=O)N(C)C[C@H]2OCc3ccccc3-c3c(n(C)c4ccccc34)C(=O)N([C@@H](C)CO)C[C@@H]2C)cc1`, for which the max activity was 30.4%.
The result for `C[C@@H]1CN([C@@H](C)CO)C(=O)c2cc(NC(=O)Cc3ccccc3)ccc2O[C@@H]1CN(C)C(=O)Nc1ccccc1` reads -11.4% [at 0.5 µM]; that for `C[C@H](CO)N1C[C@H](C)[C@H](CN(C)C(=O)Nc2ccccc2)Oc2ccc(NC(=O)Cc3ccccc3)cc2C1=O`, -7.38%.
As for `C[C@H]1CN([C@@H](C)CO)C(=O)CCCn2nncc2CO[C@H]1CN(C)S(=O)(=O)c1ccc(Oc2ccccc2)cc1`, the figure is 10.4%; as for `C[C@H](CO)N1C[C@H](C)[C@H](CN(C)C(=O)Nc2ccc(C(F)(F)F)cc2)Oc2ncc(C3=CCCC3)cc2C1=O`, 32.4%; as for `C[C@H]1CN([C@@H](C)CO)C(=O)c2cc(NC(=O)Cc3ccccc3)ccc2O[C@H]1CN(C)C(=O)Nc1ccccc1`, -15.5%.
For the compound `C[C@@H]1CN([C@H](C)CO)C(=O)c2cc(NC(=O)Cc3ccccc3)ccc2O[C@@H]1CN(C)C(=O)Nc1ccccc1`, the max activity is -4.25%.
